This passage reports binding signal results from article PMC7862700, “An all-to-all approach to the identification of sequence-specific readers for epigenetic DNA modifications on cytosine”.

Holding throughout (experiment): DAPPL (digital affinity profiling via proximity ligation, sequencing); 10 mM Tris-HCl pH 7.5, 50 mM NaCl, 1 mM DTT, 4% glycerol, room temperature, 30 min; GST-TFs on glutathione beads, 16-mer random dsDNA library, 0.1% formaldehyde crosslink after washing; high values mean tight binding
Common to all, as to settings: protein: recombinant; tags: N-terminal GST; dsDNA, one strand shown

The target of one experiment is T1, FLI1 (Homo sapiens, UniProt Q01543 1-452).
T1 sequence: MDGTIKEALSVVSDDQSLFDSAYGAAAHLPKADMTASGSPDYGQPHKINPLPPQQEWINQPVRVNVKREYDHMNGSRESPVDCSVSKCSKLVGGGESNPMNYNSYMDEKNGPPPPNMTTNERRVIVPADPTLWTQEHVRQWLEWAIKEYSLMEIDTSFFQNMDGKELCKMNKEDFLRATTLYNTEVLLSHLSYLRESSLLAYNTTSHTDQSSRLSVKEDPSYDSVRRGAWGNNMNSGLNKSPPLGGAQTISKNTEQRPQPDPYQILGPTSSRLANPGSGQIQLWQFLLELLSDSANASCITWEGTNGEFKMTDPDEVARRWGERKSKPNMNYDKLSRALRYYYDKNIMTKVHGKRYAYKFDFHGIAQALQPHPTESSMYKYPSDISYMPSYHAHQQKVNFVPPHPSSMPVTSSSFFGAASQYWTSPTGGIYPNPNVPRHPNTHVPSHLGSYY
The procedure, abridged: (§1)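 Binding signal is given per hexamer as its read frequency for a factor divided by its frequency in the tag-only sample. GST-fused human transcription factors were expressed in yeast, captured on glutathione beads, barcoded with DNA and pooled with that sample, then incubated with 200 nmole of a 16-mer random double-stranded DNA library in Tris/NaCl/DTT/glycerol buffer for 30 min at room temperature. The pools were then washed, crosslinked, proximity-ligated, amplified by PCR and sequenced on an Illumina NextSeq500.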

Another experiment has as its target T2, ELK1 (Homo sapiens, UniProt P19419 1-428).
T2 sequence: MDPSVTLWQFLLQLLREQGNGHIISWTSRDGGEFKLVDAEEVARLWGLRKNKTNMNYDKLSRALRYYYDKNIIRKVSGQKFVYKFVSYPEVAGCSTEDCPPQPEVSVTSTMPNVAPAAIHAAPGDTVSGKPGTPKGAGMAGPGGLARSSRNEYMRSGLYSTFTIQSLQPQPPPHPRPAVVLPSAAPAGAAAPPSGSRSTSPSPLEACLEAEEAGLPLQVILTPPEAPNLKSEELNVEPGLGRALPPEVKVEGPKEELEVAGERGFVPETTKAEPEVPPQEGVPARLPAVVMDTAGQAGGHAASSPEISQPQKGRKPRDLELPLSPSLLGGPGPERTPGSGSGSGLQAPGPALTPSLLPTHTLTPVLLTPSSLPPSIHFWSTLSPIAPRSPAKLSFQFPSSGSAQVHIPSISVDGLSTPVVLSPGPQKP
The procedure, abridged: as §1

A further experiment has as its target T3, GABPA (Homo sapiens, UniProt Q06546 1-454).
T3 sequence: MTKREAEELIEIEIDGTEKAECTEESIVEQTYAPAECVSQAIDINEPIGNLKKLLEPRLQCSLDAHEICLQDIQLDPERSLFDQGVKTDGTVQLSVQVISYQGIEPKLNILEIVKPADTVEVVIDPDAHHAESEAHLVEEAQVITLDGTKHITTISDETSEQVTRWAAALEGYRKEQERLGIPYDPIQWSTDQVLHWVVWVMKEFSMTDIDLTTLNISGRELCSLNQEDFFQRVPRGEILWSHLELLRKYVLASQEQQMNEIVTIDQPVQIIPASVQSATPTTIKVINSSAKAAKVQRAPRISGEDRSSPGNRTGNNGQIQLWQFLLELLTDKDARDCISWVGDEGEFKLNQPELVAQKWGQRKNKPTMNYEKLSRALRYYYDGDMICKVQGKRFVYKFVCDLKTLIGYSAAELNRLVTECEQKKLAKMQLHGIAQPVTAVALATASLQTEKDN
The essentials: as §1

In another experiment the target is T4, ERG (Homo sapiens, UniProt P11308 1-479).
T4 sequence: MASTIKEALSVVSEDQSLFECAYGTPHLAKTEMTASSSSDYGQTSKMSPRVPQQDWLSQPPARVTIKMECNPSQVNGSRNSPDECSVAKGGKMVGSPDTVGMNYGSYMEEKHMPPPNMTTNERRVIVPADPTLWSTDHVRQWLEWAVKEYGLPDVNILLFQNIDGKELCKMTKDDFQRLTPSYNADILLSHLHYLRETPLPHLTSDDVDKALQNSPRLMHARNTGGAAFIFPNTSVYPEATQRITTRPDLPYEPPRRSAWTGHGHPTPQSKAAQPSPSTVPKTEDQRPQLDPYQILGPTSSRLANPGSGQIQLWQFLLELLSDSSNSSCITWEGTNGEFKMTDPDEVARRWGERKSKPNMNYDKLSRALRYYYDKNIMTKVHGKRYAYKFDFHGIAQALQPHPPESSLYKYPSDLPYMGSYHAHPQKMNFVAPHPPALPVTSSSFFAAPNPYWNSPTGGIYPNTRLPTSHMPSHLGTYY
The procedure, abridged: as §1

Another experiment concerns the target ELF1 (Homo sapiens, UniProt P32519 1-619). The essentials:
as §1

A further experiment concerns the target T5, EHF (Homo sapiens, UniProt Q9NZC4 1-300).
T5 sequence: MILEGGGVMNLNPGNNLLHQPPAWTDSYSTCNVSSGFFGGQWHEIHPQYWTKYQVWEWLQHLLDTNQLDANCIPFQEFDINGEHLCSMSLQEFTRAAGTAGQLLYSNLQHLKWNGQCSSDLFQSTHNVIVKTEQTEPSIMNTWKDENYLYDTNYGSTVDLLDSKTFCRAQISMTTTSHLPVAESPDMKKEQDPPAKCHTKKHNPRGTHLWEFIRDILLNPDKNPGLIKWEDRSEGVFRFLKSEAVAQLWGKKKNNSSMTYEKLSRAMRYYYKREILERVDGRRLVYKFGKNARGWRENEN
The essentials:
as §1

The target in the next experiment is SPI1 (Homo sapiens, UniProt P17947 1-270). The essentials:
as §1

A further experiment concerns the target SPIB (Homo sapiens, UniProt Q01892 1-262). The essentials: as §1
A further experiment concerns the target T6, ELK3 (Homo sapiens, UniProt P41970 1-407).
T6 sequence: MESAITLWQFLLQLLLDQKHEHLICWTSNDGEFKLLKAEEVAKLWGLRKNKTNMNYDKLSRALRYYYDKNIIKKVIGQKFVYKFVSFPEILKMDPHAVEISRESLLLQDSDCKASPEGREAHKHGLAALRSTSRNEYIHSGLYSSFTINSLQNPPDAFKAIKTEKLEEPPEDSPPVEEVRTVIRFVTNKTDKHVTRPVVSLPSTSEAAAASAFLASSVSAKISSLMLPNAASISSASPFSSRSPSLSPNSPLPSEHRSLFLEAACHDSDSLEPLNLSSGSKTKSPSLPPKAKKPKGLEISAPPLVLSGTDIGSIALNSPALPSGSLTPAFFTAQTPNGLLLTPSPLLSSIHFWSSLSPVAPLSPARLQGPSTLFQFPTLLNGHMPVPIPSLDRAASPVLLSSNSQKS
The procedure, abridged: as §1

For the next experiment, the target named is T7, FEV (Homo sapiens, UniProt Q99581 1-238).
T7 sequence: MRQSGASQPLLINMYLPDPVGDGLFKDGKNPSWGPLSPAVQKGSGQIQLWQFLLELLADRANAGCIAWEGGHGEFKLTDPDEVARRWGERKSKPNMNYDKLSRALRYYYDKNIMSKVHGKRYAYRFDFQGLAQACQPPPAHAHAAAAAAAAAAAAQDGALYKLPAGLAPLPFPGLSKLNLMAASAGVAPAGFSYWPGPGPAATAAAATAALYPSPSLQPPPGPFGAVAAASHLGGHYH
The essentials:
as §1

Another experiment concerns the target ETV5 (Homo sapiens, UniProt P41161 1-510). The procedure, abridged:
as §1

Another experiment concerns the target T8, SPIC (Homo sapiens, UniProt Q8N5J4 1-248).
T8 sequence: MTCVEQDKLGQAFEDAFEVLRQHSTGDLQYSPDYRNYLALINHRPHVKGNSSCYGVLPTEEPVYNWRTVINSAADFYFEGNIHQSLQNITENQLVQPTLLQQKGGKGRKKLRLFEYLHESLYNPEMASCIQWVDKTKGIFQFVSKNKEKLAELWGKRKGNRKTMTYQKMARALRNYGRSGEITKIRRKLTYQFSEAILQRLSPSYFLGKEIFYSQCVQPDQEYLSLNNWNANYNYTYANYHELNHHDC
The procedure, abridged:
as §1

The next experiment addresses ELF4 (Homo sapiens, UniProt Q99607 1-663). The essentials: as §1
A further experiment concerns the target T9, ELK4 (Homo sapiens, UniProt P28324-2 1-405).
T9 sequence: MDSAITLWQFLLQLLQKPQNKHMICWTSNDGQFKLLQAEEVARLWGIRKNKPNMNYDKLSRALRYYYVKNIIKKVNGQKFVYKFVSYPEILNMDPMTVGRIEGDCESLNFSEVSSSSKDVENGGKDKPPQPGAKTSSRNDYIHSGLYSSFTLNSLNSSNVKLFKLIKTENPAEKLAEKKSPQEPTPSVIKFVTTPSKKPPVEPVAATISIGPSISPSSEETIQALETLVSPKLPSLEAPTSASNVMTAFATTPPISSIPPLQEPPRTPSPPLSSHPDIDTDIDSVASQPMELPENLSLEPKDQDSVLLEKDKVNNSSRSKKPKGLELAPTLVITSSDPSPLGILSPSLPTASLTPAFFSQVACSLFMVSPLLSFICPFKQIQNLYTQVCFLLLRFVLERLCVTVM
The procedure, abridged:
as §1

Another experiment has as its target T10, ETV2 (Homo sapiens, UniProt O00321 1-342).
T10 sequence: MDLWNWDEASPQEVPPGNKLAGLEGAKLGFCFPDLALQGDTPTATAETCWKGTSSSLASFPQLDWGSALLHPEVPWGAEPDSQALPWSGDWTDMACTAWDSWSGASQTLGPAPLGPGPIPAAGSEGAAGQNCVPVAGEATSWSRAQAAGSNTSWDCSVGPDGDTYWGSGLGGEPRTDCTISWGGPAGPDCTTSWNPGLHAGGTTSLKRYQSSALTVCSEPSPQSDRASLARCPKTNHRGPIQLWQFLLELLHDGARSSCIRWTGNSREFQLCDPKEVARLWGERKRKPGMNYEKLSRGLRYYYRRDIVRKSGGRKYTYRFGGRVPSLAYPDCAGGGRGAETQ
The essentials:
as §1

A further experiment has as its target T11, ELF3 (Homo sapiens, UniProt P78545 1-371).
T11 sequence: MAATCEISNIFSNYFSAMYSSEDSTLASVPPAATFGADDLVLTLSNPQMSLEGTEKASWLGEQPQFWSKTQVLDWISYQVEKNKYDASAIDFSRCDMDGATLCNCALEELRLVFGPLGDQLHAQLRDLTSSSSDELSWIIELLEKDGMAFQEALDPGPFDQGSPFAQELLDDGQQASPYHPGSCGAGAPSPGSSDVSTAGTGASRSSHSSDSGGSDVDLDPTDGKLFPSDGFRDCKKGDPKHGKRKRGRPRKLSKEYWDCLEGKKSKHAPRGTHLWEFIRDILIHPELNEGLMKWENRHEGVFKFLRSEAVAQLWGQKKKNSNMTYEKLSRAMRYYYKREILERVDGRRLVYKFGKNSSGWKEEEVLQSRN
The essentials:
as §1

The target of another experiment is CRX (Homo sapiens, UniProt O43186 1-299). The procedure, abridged: as §1
The target in a further experiment is ETV1 (Homo sapiens, UniProt P50549 1-477). The procedure, abridged: as §1
Sequence of ETV1 (P50549 whole entry): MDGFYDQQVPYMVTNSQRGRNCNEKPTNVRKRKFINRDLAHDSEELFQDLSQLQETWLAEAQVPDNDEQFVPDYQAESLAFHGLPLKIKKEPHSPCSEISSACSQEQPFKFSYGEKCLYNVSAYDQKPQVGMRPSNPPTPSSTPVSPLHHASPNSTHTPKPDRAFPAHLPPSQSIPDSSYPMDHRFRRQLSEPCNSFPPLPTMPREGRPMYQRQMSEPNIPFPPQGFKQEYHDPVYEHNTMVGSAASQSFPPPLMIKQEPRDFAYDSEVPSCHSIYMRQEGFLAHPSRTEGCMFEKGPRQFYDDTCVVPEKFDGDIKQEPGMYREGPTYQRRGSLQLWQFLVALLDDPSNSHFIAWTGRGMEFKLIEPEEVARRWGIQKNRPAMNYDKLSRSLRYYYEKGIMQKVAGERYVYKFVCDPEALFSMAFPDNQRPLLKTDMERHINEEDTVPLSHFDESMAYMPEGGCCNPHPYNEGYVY

Sequence of ELF4 (Q99607 whole entry): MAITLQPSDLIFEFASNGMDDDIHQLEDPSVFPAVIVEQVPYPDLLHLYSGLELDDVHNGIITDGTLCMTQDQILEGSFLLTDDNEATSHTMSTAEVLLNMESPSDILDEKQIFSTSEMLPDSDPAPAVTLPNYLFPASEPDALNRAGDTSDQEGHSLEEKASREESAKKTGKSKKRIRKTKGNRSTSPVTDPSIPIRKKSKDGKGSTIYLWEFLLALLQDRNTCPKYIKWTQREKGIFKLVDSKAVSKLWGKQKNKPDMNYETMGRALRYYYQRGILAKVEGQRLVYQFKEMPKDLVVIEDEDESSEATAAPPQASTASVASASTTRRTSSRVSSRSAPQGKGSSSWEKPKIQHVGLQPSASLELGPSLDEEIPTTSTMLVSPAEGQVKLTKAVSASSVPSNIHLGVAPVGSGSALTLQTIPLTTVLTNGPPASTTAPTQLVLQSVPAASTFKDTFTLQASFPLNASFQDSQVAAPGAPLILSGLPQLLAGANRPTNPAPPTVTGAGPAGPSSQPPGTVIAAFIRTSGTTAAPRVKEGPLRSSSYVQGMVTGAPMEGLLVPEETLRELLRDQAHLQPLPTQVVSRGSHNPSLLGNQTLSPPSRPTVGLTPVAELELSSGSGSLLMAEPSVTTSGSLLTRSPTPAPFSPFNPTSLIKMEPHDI
Sequence of CRX (O43186 whole entry): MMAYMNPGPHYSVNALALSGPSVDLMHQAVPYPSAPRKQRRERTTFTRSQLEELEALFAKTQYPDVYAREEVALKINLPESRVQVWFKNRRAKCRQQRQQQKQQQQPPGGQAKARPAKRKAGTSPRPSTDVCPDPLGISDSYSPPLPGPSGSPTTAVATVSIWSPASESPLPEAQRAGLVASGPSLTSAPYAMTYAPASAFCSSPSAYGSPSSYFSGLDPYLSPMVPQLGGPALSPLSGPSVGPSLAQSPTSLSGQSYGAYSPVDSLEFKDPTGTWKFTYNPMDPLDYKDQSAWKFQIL
Sequence of ETV5 (P41161 whole entry): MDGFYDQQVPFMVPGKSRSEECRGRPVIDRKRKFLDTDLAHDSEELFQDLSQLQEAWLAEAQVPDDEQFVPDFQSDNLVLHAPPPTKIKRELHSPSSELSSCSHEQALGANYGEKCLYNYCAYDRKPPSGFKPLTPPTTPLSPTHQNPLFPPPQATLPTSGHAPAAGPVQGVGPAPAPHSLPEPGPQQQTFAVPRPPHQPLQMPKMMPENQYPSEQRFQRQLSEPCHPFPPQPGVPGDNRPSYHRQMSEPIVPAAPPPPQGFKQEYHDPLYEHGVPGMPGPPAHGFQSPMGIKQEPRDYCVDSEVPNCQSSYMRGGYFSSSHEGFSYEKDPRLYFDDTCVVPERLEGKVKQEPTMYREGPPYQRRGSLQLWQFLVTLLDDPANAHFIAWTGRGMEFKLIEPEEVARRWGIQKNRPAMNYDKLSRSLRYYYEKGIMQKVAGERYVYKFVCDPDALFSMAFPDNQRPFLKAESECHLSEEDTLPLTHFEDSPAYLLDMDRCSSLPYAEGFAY
Sequence of ELF1 (P32519 whole entry): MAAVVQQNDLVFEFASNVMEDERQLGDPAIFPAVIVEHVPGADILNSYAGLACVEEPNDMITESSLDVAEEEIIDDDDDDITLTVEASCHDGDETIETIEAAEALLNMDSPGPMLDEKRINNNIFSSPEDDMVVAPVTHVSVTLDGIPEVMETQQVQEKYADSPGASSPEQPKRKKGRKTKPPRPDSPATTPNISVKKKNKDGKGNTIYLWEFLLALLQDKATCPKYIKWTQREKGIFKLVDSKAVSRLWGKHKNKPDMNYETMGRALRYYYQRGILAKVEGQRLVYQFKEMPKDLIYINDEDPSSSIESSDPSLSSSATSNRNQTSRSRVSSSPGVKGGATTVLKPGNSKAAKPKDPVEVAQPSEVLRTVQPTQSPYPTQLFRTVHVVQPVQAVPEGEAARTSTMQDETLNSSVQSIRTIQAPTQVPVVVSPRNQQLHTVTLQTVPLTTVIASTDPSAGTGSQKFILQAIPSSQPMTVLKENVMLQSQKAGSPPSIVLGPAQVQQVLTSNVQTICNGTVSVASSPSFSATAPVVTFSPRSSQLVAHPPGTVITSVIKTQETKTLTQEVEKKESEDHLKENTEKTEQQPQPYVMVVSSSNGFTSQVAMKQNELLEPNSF
Sequence of SPIB (Q01892 whole entry): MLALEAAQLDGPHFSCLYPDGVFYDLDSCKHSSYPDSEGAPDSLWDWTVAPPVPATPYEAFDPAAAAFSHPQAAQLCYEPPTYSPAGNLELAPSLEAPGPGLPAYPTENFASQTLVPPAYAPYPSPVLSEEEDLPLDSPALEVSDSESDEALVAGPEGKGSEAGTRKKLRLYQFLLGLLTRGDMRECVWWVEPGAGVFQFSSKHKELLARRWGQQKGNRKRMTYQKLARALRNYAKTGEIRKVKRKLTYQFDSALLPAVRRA

Turning to GGTCTA, the binding signal was 1.12 fold enrichment (6-mer frequency, TF over GST control) in the experiment with FLI1; 1.05 fold enrichment (6-mer frequency, TF over GST control) with ELK1; 1.06 fold enrichment (6-mer frequency, TF over GST control) in the experiment with GABPA; 1.08 fold enrichment (6-mer frequency, TF over GST control) in the experiment with ERG; 1.05 fold enrichment (6-mer frequency, TF over GST control) with ELF1; 1.23 fold enrichment (6-mer frequency, TF over GST control) with EHF. The binding signal is 1.02 fold enrichment (6-mer frequency, TF over GST control) with SPI1; 1.05 fold enrichment (6-mer frequency, TF over GST control) in the experiment with SPIB; 1.24 fold enrichment (6-mer frequency, TF over GST control) in the experiment with ELK3; 1.06 fold enrichment (6-mer frequency, TF over GST control) with FEV; 1.11 fold enrichment (6-mer frequency, TF over GST control) with ETV5; 1.09 fold enrichment (6-mer frequency, TF over GST control) in the experiment with SPIC. Also, the binding signal was 1.11 fold enrichment (6-mer frequency, TF over GST control) in the experiment with ELF4; 1.04 fold enrichment (6-mer frequency, TF over GST control) with ELK4; 1.06 fold enrichment (6-mer frequency, TF over GST control) with ETV2; 1.01 fold enrichment (6-mer frequency, TF over GST control) with ELF3; 1.01 fold enrichment (6-mer frequency, TF over GST control) with CRX; 1.05 fold enrichment (6-mer frequency, TF over GST control) in the experiment with ETV1.
As to CTACGT, the binding signal with FLI1 is 1.29 fold enrichment (6-mer frequency, TF over GST control); in the experiment with ELK1, 1.23 fold enrichment (6-mer frequency, TF over GST control); with GABPA, 1.18 fold enrichment (6-mer frequency, TF over GST control); in the experiment with ERG, 1.19 fold enrichment (6-mer frequency, TF over GST control); with ELF1 it was 1.13 fold enrichment (6-mer frequency, TF over GST control); in the experiment with EHF, 1.25 fold enrichment (6-mer frequency, TF over GST control). Besides, the binding signal with SPI1 was 1.08 fold enrichment (6-mer frequency, TF over GST control); with SPIB, 1.27 fold enrichment (6-mer frequency, TF over GST control); with ELK3, 1.31 fold enrichment (6-mer frequency, TF over GST control); with FEV, 1.28 fold enrichment (6-mer frequency, TF over GST control); with ETV5, 1.09 fold enrichment (6-mer frequency, TF over GST control); with SPIC, 1.17 fold enrichment (6-mer frequency, TF over GST control). Besides, the binding signal with ELF4 was 1.24 fold enrichment (6-mer frequency, TF over GST control); with ELK4, 1.24 fold enrichment (6-mer frequency, TF over GST control); with ETV2 it was 1.03 fold enrichment (6-mer frequency, TF over GST control); in the experiment with ELF3, 1.01 fold enrichment (6-mer frequency, TF over GST control); with CRX it was 1.01 fold enrichment (6-mer frequency, TF over GST control); with ETV1, 1.3 fold enrichment (6-mer frequency, TF over GST control).
